# Experimental data as given in the supplement of paper PMC10037445.
# In all, about 2,900 compounds were measured (“NF-kB SEAP reporter activity, fold change vs agonist alone”: median about 0.99, highest 2% from about 2.6 on). Only a selection was taken, and the highest values are over-represented in it overall.
# Experiments:
# RAW-Dual [1] = experiment: NF-kB SEAP reporter activity, fold change vs agonist alone; cytotoxicity flag (confluency mask): not cytotoxic; higher = enhanced NF-kB activity
# Procedure, shortened: (§1)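 RAW-Dual macrophages were seeded in DMEM at 50,000 cells/well in 384-well plates, given 50 nL of library stock by pin tool, and given a PRR agonist 1 h later. Plates were held at 37 °C, 5% CO2 for 20 hours, after which supernatant was read for IRF by QuantiLuc luminescence and for NF-κB by QuantiBlue absorbance at 620 nm. Reporter activity is expressed as fold change over wells that received agonist alone. A well was called cytotoxic when IncuCyte confluency fell below 70% of agonist controls in both mask sets.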
# RAW-Dual [2] = experiment: NF-kB SEAP reporter activity, fold change vs agonist alone; higher = enhanced NF-kB activity; conditions: cytotoxicity flag (confluency mask): not cytotoxic
# Procedure, shortened: as §1
# [3] = agonist: ODN 1826 (TLR9) 0.5 ug/mL
# [4] = agonist: Pam2CSK4 (TLR2/6) 0.1 ug/mL
# [5] = agonist: Pam3CSK4 (TLR2/1) 0.1 ug/mL
# [6] = library stock concentration (final ~1000-fold dilution): 10 mM, agonist: Imiquimod (TLR7) […]
# [7] = library stock concentration (final ~1000-fold dilution): 10 mM, agonist: MPLA (TLR4) […]
# [8] = library stock concentration (final ~1000-fold dilution): .1 mM, agonist: Imiquimod (TLR7) […]
# [9] = library stock concentration (final ~1000-fold dilution): .1 mM, agonist: MPLA (TLR4) […]
smiles,measurement,setting,value
CCN(CC)C(=O)C1(c2ccccc2)CC1CN.Cl (stereo unspecified) (library stock concentration (final ~1000-fold dilution): 10 mM),NF-kB SEAP reporter activity,RAW-Dual [1]; agonist: LPS (TLR4) 0.1 ug/mL,0.999
same,NF-kB SEAP reporter activity,RAW-Dual [1]; [3],0.858
same,NF-kB SEAP reporter activity,RAW-Dual [1]; [4],0.856
same,NF-kB SEAP reporter activity,RAW-Dual [1]; [5],1.18
CC(=O)O.NCc1ccc(S(N)(=O)=O)cc1,NF-kB SEAP reporter activity,RAW-Dual [2]; [6],1.17
same,NF-kB SEAP reporter activity,RAW-Dual [2]; [7],1.03
CC(=O)O.NCc1ccc(S(N)(=O)=O)cc1 (library stock concentration (final ~1000-fold dilution): 10 mM),NF-kB SEAP reporter activity,RAW-Dual [1]; agonist: LPS (TLR4) 0.1 ug/mL,1.04
same,NF-kB SEAP reporter activity,RAW-Dual [1]; [3],1.01
same,NF-kB SEAP reporter activity,RAW-Dual [1]; [4],0.927
same,NF-kB SEAP reporter activity,RAW-Dual [1]; [5],1.23
CC1(C)CC(=O)c2c(C(F)(F)F)nn(-c3ccc(C(N)=O)c(NC4CCC(OC(=O)CN)CC4)c3)c2C1 (stereo unspecified),NF-kB SEAP reporter activity,RAW-Dual [2]; [6],0.916
same,NF-kB SEAP reporter activity,RAW-Dual [2]; [7],0.907
CC1(C)CC(=O)c2c(C(F)(F)F)nn(-c3ccc(C(N)=O)c(NC4CCC(OC(=O)CN)CC4)c3)c2C1 (stereo unspecified) (library stock concentration (final ~1000-fold dilution): 10 mM),NF-kB SEAP reporter activity,RAW-Dual [1]; agonist: LPS (TLR4) 0.1 ug/mL,0.226
same,NF-kB SEAP reporter activity,RAW-Dual [1]; [3],0.929
same,NF-kB SEAP reporter activity,RAW-Dual [1]; [4],0.113
same,NF-kB SEAP reporter activity,RAW-Dual [1]; [5],0.234
CC#CC(=O)N1CCC(n2c(=O)n(-c3ccc(Oc4ccccc4)cc3)c3c(N)ncnc32)C1.Cl (stereo unspecified),NF-kB SEAP reporter activity,RAW-Dual [2]; [6],0.734
same,NF-kB SEAP reporter activity,RAW-Dual [2]; [7],0.814
CC#CC(=O)N1CCC(n2c(=O)n(-c3ccc(Oc4ccccc4)cc3)c3c(N)ncnc32)C1.Cl (stereo unspecified) (library stock concentration (final ~1000-fold dilution): 10 mM),NF-kB SEAP reporter activity,RAW-Dual [1]; agonist: LPS (TLR4) 0.1 ug/mL,0.647
same,NF-kB SEAP reporter activity,RAW-Dual [1]; [3],0.662
same,NF-kB SEAP reporter activity,RAW-Dual [1]; [4],0.378
same,NF-kB SEAP reporter activity,RAW-Dual [1]; [5],0.517
CCOC(=O)C=P(c1ccccc1)(c1ccccc1)c1ccccc1 (library stock concentration (final ~1000-fold dilution): 10 mM),NF-kB SEAP reporter activity,RAW-Dual [1]; agonist: LPS (TLR4) 0.1 ug/mL,0.964
same,NF-kB SEAP reporter activity,RAW-Dual [1]; [3],0.875
same,NF-kB SEAP reporter activity,RAW-Dual [1]; [4],0.894
same,NF-kB SEAP reporter activity,RAW-Dual [1]; [5],0.912
CCOC(=O)C=P(c1ccccc1)(c1ccccc1)c1ccccc1,NF-kB SEAP reporter activity,RAW-Dual [2]; [6],0.715
same,NF-kB SEAP reporter activity,RAW-Dual [2]; [7],1.05
O=C(NCC(O)CN1CCc2ccccc2C1)c1ccnc(NC2CCC2)c1 (stereo unspecified),NF-kB SEAP reporter activity,RAW-Dual [2]; [6],0.885
same,NF-kB SEAP reporter activity,RAW-Dual [2]; [7],0.997
O=C(NCC(O)CN1CCc2ccccc2C1)c1ccnc(NC2CCC2)c1 (stereo unspecified) (library stock concentration (final ~1000-fold dilution): 10 mM),NF-kB SEAP reporter activity,RAW-Dual [1]; agonist: LPS (TLR4) 0.1 ug/mL,0.908
same,NF-kB SEAP reporter activity,RAW-Dual [1]; [3],0.581
same,NF-kB SEAP reporter activity,RAW-Dual [1]; [4],1.03
same,NF-kB SEAP reporter activity,RAW-Dual [1]; [5],0.884
CN(c1ncccc1CNc1nc(Nc2ccc3c(c2)CC(=O)N3)ncc1C(F)(F)F)S(C)(=O)=O.O=S(=O)(O)c1ccccc1 (library stock concentration (final ~1000-fold dilution): 10 mM),NF-kB SEAP reporter activity,RAW-Dual [1]; agonist: LPS (TLR4) 0.1 ug/mL,0.207
same,NF-kB SEAP reporter activity,RAW-Dual [1]; [3],0.982
same,NF-kB SEAP reporter activity,RAW-Dual [1]; [4],0.147
same,NF-kB SEAP reporter activity,RAW-Dual [1]; [5],0.882
CN(c1ncccc1CNc1nc(Nc2ccc3c(c2)CC(=O)N3)ncc1C(F)(F)F)S(C)(=O)=O.O=S(=O)(O)c1ccccc1,NF-kB SEAP reporter activity,RAW-Dual [2]; [6],1.02
same,NF-kB SEAP reporter activity,RAW-Dual [2]; [7],0.953
CC(C)(F)CC(NC(c1ccc(-c2ccc(S(C)(=O)=O)cc2)cc1)C(F)(F)F)C(=O)NC1(C#N)CC1 (stereo unspecified),NF-kB SEAP reporter activity,RAW-Dual [2]; [6],0.932
same,NF-kB SEAP reporter activity,RAW-Dual [2]; [7],1.02
CC(C)(F)CC(NC(c1ccc(-c2ccc(S(C)(=O)=O)cc2)cc1)C(F)(F)F)C(=O)NC1(C#N)CC1 (stereo unspecified) (library stock concentration (final ~1000-fold dilution): 10 mM),NF-kB SEAP reporter activity,RAW-Dual [1]; agonist: LPS (TLR4) 0.1 ug/mL,0.968
same,NF-kB SEAP reporter activity,RAW-Dual [1]; [3],1.15
same,NF-kB SEAP reporter activity,RAW-Dual [1]; [4],0.937
same,NF-kB SEAP reporter activity,RAW-Dual [1]; [5],0.97
Cc1cc(-c2ccnc3cc(O)ccc23)ccc1O (library stock concentration (final ~1000-fold dilution): .1 mM),NF-kB SEAP reporter activity,RAW-Dual [1]; agonist: LPS (TLR4) 0.1 ug/mL,3.3
same,NF-kB SEAP reporter activity,RAW-Dual [1]; [3],1.31
same,NF-kB SEAP reporter activity,RAW-Dual [1]; [4],1.32
same,NF-kB SEAP reporter activity,RAW-Dual [1]; [5],1.41
COc1ccc2c(-c3ccc(O)c(C)c3)ccnc2c1,NF-kB SEAP reporter activity,RAW-Dual [2]; [8],0.339
same,NF-kB SEAP reporter activity,RAW-Dual [2]; [9],1.1
Cc1cc(-c2ccnc3cc(O)ccc23)ccc1O,NF-kB SEAP reporter activity,RAW-Dual [2]; [8],1.38
same,NF-kB SEAP reporter activity,RAW-Dual [2]; [9],2.06
COc1ccc2c(-c3ccc(O)c(C)c3)ccnc2c1 (library stock concentration (final ~1000-fold dilution): .1 mM),NF-kB SEAP reporter activity,RAW-Dual [1]; agonist: LPS (TLR4) 0.1 ug/mL,1.1
same,NF-kB SEAP reporter activity,RAW-Dual [1]; [3],1.07
same,NF-kB SEAP reporter activity,RAW-Dual [1]; [4],0.664
same,NF-kB SEAP reporter activity,RAW-Dual [1]; [5],0.85
CC(NCc1ccc(OCc2cccc(F)c2)cc1)C(N)=O (stereo unspecified),NF-kB SEAP reporter activity,RAW-Dual [2]; [7],1.07
CC(NCc1ccc(OCc2cccc(F)c2)cc1)C(N)=O (stereo unspecified) (library stock concentration (final ~1000-fold dilution): 10 mM),NF-kB SEAP reporter activity,RAW-Dual [1]; agonist: LPS (TLR4) 0.1 ug/mL,1.32
same,NF-kB SEAP reporter activity,RAW-Dual [1]; [3],0.933
same,NF-kB SEAP reporter activity,RAW-Dual [1]; [4],1.16
same,NF-kB SEAP reporter activity,RAW-Dual [1]; [5],0.745
Nc1cc(C(F)(F)F)c(-c2nc(N3CCOCC3)nc(N3CCOCC3)n2)cn1 (library stock concentration (final ~1000-fold dilution): 10 mM),NF-kB SEAP reporter activity,RAW-Dual [1]; agonist: LPS (TLR4) 0.1 ug/mL,0.943
same,NF-kB SEAP reporter activity,RAW-Dual [1]; [3],0.711
same,NF-kB SEAP reporter activity,RAW-Dual [1]; [4],0.402
same,NF-kB SEAP reporter activity,RAW-Dual [1]; [5],0.503
FC(F)c1nc2ccccc2n1-c1nc(N2CCOCC2)nc(N2CCOCC2)n1,NF-kB SEAP reporter activity,RAW-Dual [2]; [6],1.77
same,NF-kB SEAP reporter activity,RAW-Dual [2]; [7],1.32
Nc1cc(C(F)(F)F)c(-c2cc(N3CCOCC3)nc(N3CCOCC3)n2)cn1,NF-kB SEAP reporter activity,RAW-Dual [2]; [6],1.71
same,NF-kB SEAP reporter activity,RAW-Dual [2]; [7],1.63
Nc1cc(C(F)(F)F)c(-c2cc(N3CCOCC3)nc(N3CCOCC3)n2)cn1 (library stock concentration (final ~1000-fold dilution): 10 mM),NF-kB SEAP reporter activity,RAW-Dual [1]; agonist: LPS (TLR4) 0.1 ug/mL,2.59
same,NF-kB SEAP reporter activity,RAW-Dual [1]; [3],2.07
same,NF-kB SEAP reporter activity,RAW-Dual [1]; [4],1.49
same,NF-kB SEAP reporter activity,RAW-Dual [1]; [5],0.904
FC(F)c1nc2ccccc2n1-c1nc(N2CCOCC2)nc(N2CCOCC2)n1 (library stock concentration (final ~1000-fold dilution): 10 mM),NF-kB SEAP reporter activity,RAW-Dual [1]; agonist: LPS (TLR4) 0.1 ug/mL,2.13
same,NF-kB SEAP reporter activity,RAW-Dual [1]; [3],0.832
same,NF-kB SEAP reporter activity,RAW-Dual [1]; [4],0.936
same,NF-kB SEAP reporter activity,RAW-Dual [1]; [5],0.767
Nc1cc(C(F)(F)F)c(-c2nc(N3CCOCC3)nc(N3CCOCC3)n2)cn1,NF-kB SEAP reporter activity,RAW-Dual [2]; [6],0.783
same,NF-kB SEAP reporter activity,RAW-Dual [2]; [7],1.11
